Screens deposited in PubChem by several laboratories.
Compounds with a hit are over-represented: about 1.9% of the library has one in this group of screens.
EP2 mod = modulators of human EP2 prostaglandin E2 receptor; induction, % at 25 µM; AID 940; actives 0.83% (n = 260,000); EP2-expressing cells, cAMP HTRF FRET, PGE2 co-stimulation;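 active = compounds whose cAMP rise, as percent of the full-agonist control response, exceeds 60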;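 also: rat C6 glioma line stably carrying human EP2 under a CMV promoter; the protocol text gives 20 µM as final concentration; 100% = response of wells given 1 µM PGE2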
Target sequence (P43116 whole entry, looked up): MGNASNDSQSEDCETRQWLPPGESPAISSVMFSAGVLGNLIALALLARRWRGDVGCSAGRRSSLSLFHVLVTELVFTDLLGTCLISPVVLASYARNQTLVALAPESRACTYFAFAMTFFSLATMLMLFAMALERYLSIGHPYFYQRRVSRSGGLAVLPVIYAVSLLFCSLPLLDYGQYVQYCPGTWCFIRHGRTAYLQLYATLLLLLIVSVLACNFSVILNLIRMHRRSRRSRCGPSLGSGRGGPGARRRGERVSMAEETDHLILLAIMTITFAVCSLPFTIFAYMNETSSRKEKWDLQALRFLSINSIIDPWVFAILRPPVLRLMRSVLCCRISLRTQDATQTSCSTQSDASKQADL
S1P3 antagonist = S1P3 (human) receptor antagonism. inhibition, % at 4.98 µM. AID 485. Q99500. CHO S1P3 NFAT-BLA reporter, FRET fluorescence, antagonist mode. actives 0.27% (n = 170,000);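 active = inhibition above the plate cutoff, the mean inhibition of test wells on that plate plus 3 SD, cut at about 28% in these data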;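 also: cells challenged with S1P at its EC80 of 0.8 µM; blue over green emission ratio from cleaved BLA substrate after 4 h stimulation; 0% = S1P-stimulated wells and 100% = unstimulated DMSO-only wells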
S1P4 ag = agonists of human S1P4 receptor; O95977; S1P4-expressing cell line, agonist reporter assay; activation, % at 4.98 µM; actives 0.35% (n = 220,000); AID 1509; in the data active = activation above about 11%;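 also: 0% = DMSO vehicle and 100% = reference agonist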
EP2 antag = EP2 receptor (human) inhibition; inhibition, % at 25 µM; C6 glioma cells expressing human EP2, cAMP TR-FRET; cells stimulated with saturating PGE2; P43116; actives 0.52% (n = 260,000);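 active = percent inhibition above 40 after rounding to a whole number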;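 also: rat C6 glioma host cells with rolipram phosphodiesterase inhibitor present; the protocol text gives 20 µM as final concentration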
S1P4 antagonist = human S1P4 receptor antagonism; actives 0.26% (n = 220,000); inhibition, % at 4.98 µM; S1P4-expressing cells, antagonist mode, reporter read-out; in the data active = inhibition above about 29%;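 also: 0% = wells stimulated with agonist and 100% = vehicle wells without agonist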
Pf gametocyte = inhibitors of late stage P. falciparum gametocyte viability. P. falciparum stage V gametocytes, ATP luminescence, 24 h. inhibition, % at 10.9 µM. actives 0.065% (n = 150,000). AID 743093;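 active = inhibition above the mean plus 3 SD of compounds within the control limits, set per campaign, cut at about 38% in these data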;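 also: 0% = DMSO wells and 100% = medium only without gametocytes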
S1P4 antag cf = confirmation of human S1P4 receptor antagonists. shares compounds with S1P4 antagonist. S1P4-expressing cell line, antagonist mode, reporter read-out. inhibition, % at 4.98 µM. actives 71% (n = 520). AID 1524; in the data active = inhibition above about 30%
S1P1 antagonist = counter-screen for S1P4 antagonists: antagonists of human S1P1 | shares compounds with S1P4 antagonist | cell-based S1P1 antagonist counterscreen, inhibition | inhibition, % at 4.98 µM | actives 37% (n = 520); in the data active = inhibition above about 40%;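 also: receptor stimulated with S1P near its EC80; 0% = agonist stimulated wells and 100% = vehicle only wells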
* hit, by the source's call; x = not tested or not shown.

SMILES	EP2 mod	S1P3 antagonist	S1P4 ag	EP2 antag	S1P4 antagonist	Pf gametocyte	S1P4 antag cf	S1P1 antagonist
CCCn1c(C(=O)c2ccc(OC)c(OC)c2)nc2ccccc21	34	x	x	15	x	x	x	x
Cc1ccc(N2C(=O)NC(=O)/C(=C\C=C\c3ccco3)C2=O)cc1	-29	-4	1	26	8	5	x	x
N#CC1=C(N)Oc2c(c(=O)oc3ccccc23)C1c1ccc2c(c1Cl)OCO2 (stereo unspecified)	-6	x	x	6	x	x	x	x
O=C1C(=O)c2ccccc2-c2ccccc21	-38	x	-3	45*	99*	x	116*	143*
COc1cc2c(cc1OC)[C@]13CCN4CC5=CCO[C@@H](CC(=O)O)[C@H]([C@H]5C[C@H]41)[C@@H]3N2	18	x	x	37	x	x	x	x
CN1CCN(c2ccc([N+](=O)[O-])c3no[n+]([O-])c23)CC1	-12	-2	4	4	49*	x	76*	-21
